Bioassay records as filed in PubChem.
Only some compounds are listed: those with a hit (about 2.3% of all), similar ones and a draw of the others.
CHO-K1 Ca PAM – M1 PAM counterscreen hit in parental CHO-K1 cells. ATP EC20, Fluo-8 calcium fluorescence; 0% at ATP EC20, 100% at ATP max. activation, % at 3 µM. hit rate 0.02% among 360,000. AID 602247;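 active means activation above the run cutoff, the mean activation of all test compounds plus 3 SD, cut at about 40% in these data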;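 further: peak over basal fluorescence ratio in a 140 s read after ATP addition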
M1 antag – human CHRM1 antagonism. inhibition, % at 3 µM. hit rate 1.3% among 360,000. AID 588852. CHO-K1 hM1, Fluo-8 calcium fluorescence, ACh EC80 antagonist. P11229;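 active means percent inhibition above its own plate's cutoff, namely the mean of that plate's compound wells plus 3 SD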;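 further: peak over basal fluorescence ratio during 140 s after agonist addition; 0% = ACh EC80 plus DMSO and 100% = DMSO alone without agonist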
Target sequence (P11229 whole entry, looked up): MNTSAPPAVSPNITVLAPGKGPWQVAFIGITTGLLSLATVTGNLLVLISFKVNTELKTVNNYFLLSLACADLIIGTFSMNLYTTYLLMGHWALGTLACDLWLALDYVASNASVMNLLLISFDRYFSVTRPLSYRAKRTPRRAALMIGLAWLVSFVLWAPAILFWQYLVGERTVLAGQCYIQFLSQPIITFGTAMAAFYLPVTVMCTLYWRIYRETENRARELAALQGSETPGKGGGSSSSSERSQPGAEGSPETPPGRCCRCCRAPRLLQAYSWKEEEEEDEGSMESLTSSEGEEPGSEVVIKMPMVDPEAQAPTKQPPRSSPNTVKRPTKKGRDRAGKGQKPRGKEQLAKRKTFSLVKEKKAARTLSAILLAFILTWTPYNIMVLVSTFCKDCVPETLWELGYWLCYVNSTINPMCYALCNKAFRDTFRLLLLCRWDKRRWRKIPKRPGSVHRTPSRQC
M1 PAM – potentiates human M1 receptor response to acetylcholine; hit rate 0.088% among 360,000; activation, % at 3 µM; AID 588819; CHO-K1 hM1, Fluo-8 calcium fluorescence, ACh EC20; 0% = ACh EC20, 100% = maximal ACh; P11229; in the data active means activation above about 19%, passing the limit was not always enough
CHRM1 agonist – human M1 muscarinic receptor agonism | AID 588814 | P11229 | activation, % at 3 µM | CHO-K1 hM1, Fluo-8 calcium fluorescence, agonist mode; 0% DMSO, 100% acetylcholine EC100 | hit rate 0.33% among 360,000;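 active means activation above the run's mean compound activation plus 3 SD, cut at about 16% in these data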;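 further: peak over basal fluorescence ratio within a 140 s kinetic read after compound addition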
CHO-K1 Ca ag – nonselective activator or artifact in parental CHO-K1 cells. Fluo-8 calcium fluorescence; scaled to maximal ATP response, vehicle zero. activation, % at 3 µM. hit rate 0.48% among 360,000; in the data active means activation above about 15%;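 further: untransfected CHO-K1 host cells lacking M1 receptor as counterscreen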
CHO-K1 Ca antag – nonselective inhibitor or artifact in parental CHO-K1 cells | AID 602250 | inhibition, % at 3 µM | ATP-induced calcium, Fluo-8 fluorescence | hit rate 0.6% among 360,000;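 active means inhibition above a per-plate cutoff, the plate's mean sample inhibition plus 3 SD, cut at about 24% in these data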;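 further: 0% = DMSO plus EC80 ATP and 100% = DMSO alone without ATP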
* = called active by the depositor.

SMILES	CHO-K1 Ca PAM	M1 antag	M1 PAM	CHRM1 agonist	CHO-K1 Ca ag	CHO-K1 Ca antag
COc1cccc(C(=O)C2CCCN(Cc3cnn(C(C)C)c3)C2)c1 (stereo not drawn)	19.9	7.9	-11.7	-10.2	1.2	-8.1
CN(C)CC#CCC(O)(c1ccccc1)C1CCCC1 (stereo not drawn)	-9.5	99.4*	-27.8	-7.1	-0.1	24.8*
C=CC[C@@H](C)CC(=O)C(CCCN=[N+]=[N-])SOOc1ccccc1 (stereo partly drawn)	-7.0	9.0	-7.5	-6.0	-0.8	-3.1
COC(=O)C(O)(c1ccc(NC(=S)NC(=O)c2ccc(Cl)cc2Cl)cc1)C(F)(F)F (stereo not drawn)	-7.2	21.8	-10.5	21.4*	5.0	7.2
CCC[N+]12CCC(CC1)C(C(O)(c1ccccc1)c1ccccc1)C2 (stereo not drawn)	4.4	60.1*	-24.2	-9.1	-0.2	-7.0
CSc1ccc(CNC(C)C(O)c2ccccc2)cc1 (stereo not drawn)	18.8	-11.7	7.5	-6.2	5.2	-21.2
O=C(c1ccc2c(c1)OCO2)C1CCCN(Cc2ccc(F)c(F)c2)C1 (stereo not drawn)	15.4	70.3*	-23.7	-7.5	-0.3	-12.3
CC1CCN(CC#CCOc2ccc(Cl)cc2)CC1	6.8	19.5	-21.2	-9.8	0.7	-1.1
CCCC1CCCCC12C(=O)NC(=O)NC2=O (stereo not drawn)	-1.2	-27.4	14.1	-1.8	0.2	-8.7
CCn1cc(CN2CCCC(C(=O)c3cccc(OC)c3)C2)c(C)n1 (stereo not drawn)	-10.4	50.3*	-33.6	-13.0	0.8	2.3
Cc1ccc(C)c(NC(=S)NCCc2cnc[nH]2)c1	-2.3	-13.8	12.9	-2.8	-0.3	8.4
CCOc1cc(CNCCc2c[nH]c3ccccc23)cc(Cl)c1OC	8.7	13.1	-2.6	-4.0	15.0	-2.7
CC(=Nc1ccccc1N)c1c(O)n(C)c(=O)[nH]c1=O	15.0	-22.3	10.6	-0.6	0.4	-10.0
COc1ccc(C(=O)C2CCCN(Cc3ccc(C)s3)C2)c(OC)c1 (stereo not drawn)	10.5	0.7	-8.2	-7.0	0.9	-8.5
O=C(NC1CCCCC1)N1C[C@H]2C[C@@H](C1)c1cccc(=O)n1C2	-4.4	-13.2	17.0	3.1	0.0	-0.2
O=C(O)C(O)(c1ccccc1)C1CCCC1 (stereo not drawn)	9.1	-1.0	4.0	-1.1	0.2	-1.1
COc1cc2c(cc1OC)[C@@H]1C(=O)c3ccc4c(c3O[C@@H]1CO2)C[C@H](C(C)C)O4	-5.6	34.0	-10.2	2.4	10.1	29.0*
O=C1C2CCN(CC2)[C@@H]1Cc1ccc2ccccc2c1O	7.5	40.1*	-17.0	-2.5	0.7	5.8
CCC[N+]12CCC(CC1)C(=C(c1ccccc1)c1ccccc1)C2	-9.7	98.9*	-25.5	-6.8	-0.2	-11.7
CCCn1cc(CN2CCCC(C(=O)c3cccc(OC)c3)C2)c(C)n1 (stereo not drawn)	-1.0	23.7	-29.8	-11.7	0.4	3.8
O=C1C(Cl)=CC(=Nc2ccc(O)cc2)C=C1Cl	8.8	-5.3	2.3	-1.9	1.0	-9.4
COC(=O)C1=C(c2ccc(OC(F)(F)F)cc2)C[C@@H]2CC[C@H]1N2C(=O)NCCOc1ccccc1Cl	8.8	19.6	-9.6	-4.0	-0.1	-10.2
O=C1CN=C(c2ccc(Cl)cc2)c2oc3ccccc3c2N1	-1.3	-14.0	8.6	17.8*	0.3	5.2
CN1CCc2c(c(N3CCCCC3)nc3n[nH]c(N)c23)C1	18.0	-2.2	4.1	-6.7	0.2	-17.0
CCN(CC)c1ccc(/C=C/[N+](=O)[O-])cc1	-2.5	53.0*	-8.1	69.9*	59.6*	31.0*
SMILES	CHO-K1 Ca PAM	M1 antag	M1 PAM	CHRM1 agonist	CHO-K1 Ca ag	CHO-K1 Ca antag
COC(=O)C1=C(c2ccc(F)cc2OCc2ccccc2)C[C@@H]2CC[C@H]1N2C(=O)N1CCC(O)CC1	-9.7	1.3	0.0	-8.4	0.0	-9.0
OC(c1cccc(Cl)c1)(c1cccc(Cl)c1)C1CN2CCC1CC2 (stereo not drawn)	8.0	98.5*	-30.8	-9.3	5.9	4.3
O=c1c2ccccc2nc(-c2ccccc2)n1-c1ccncc1	-3.7	10.5	7.4	-1.2	-0.1	30.6*
CCN1CCN(Cc2cccnc2)CC1	15.7	-15.8	5.6	-6.3	1.3	-3.1
Nc1cccc(SC2CC(=O)N(c3ccc(Cl)cc3C(=O)c3ccccc3)C2=O)c1 (stereo not drawn)	-14.0	30.6	-14.0	-4.4	-0.3	-2.9
O=P(Nc1ccccc1)(Nc1ccccc1)Oc1ccccc1	23.6	2.3	-2.7	-3.7	10.7	-9.4
CC1=C(O)C(=O)C=C2C1=CC=C1C2(C)CCC2(C)C3CC(C)(C(=O)O)CCC3(C)CCC12C (stereo not drawn)	5.7	35.3	-6.0	0.2	5.7	36.9*
Cc1ccc(-c2cc(-c3ccc(C)cc3)[n+](-c3ccc(C(=O)[O-])cc3)c(-c3ccc(C)cc3)c2)cc1	-3.4	-4.8	12.3	9.1	-0.3	-13.7
CC1(C(O)(C#CCN2CCCCC2)c2ccccc2)CCCC1 (stereo not drawn)	9.9	100.0*	-21.5	-7.6	1.1	-8.2
O=[N+]([O-])/C(Cl)=C1\NCCN1Cc1ccc(Cl)nc1	26.6	-13.8	12.1	-1.0	2.0	-5.8
COC(=O)C1C(C(=O)O)C2(Cl)C(Cl)=C(Cl)C1(Cl)C2(Cl)Cl (stereo not drawn)	32.2	-2.3	2.0	-0.8	0.2	-21.0
O=C(c1cccc2ccccc12)C1CCCN(C2CCC2)C1 (stereo not drawn)	16.4	26.4*	-13.9	16.5*	-0.4	-2.4
C(=NN1CCCCCC1)c1c[nH]c2ccccc12	5.5	17.6	-9.2	-2.7	0.9	-12.2
Cc1cccc(-n2c(O)c(C=NCCN3CCNCC3)c(=O)[nH]c2=S)c1	18.3	25.4	-22.8	52.7*	0.2	-0.6
Cc1ccc(-c2cc(-c3ccc(C)cc3)[n+](-c3ccccc3)c(-c3ccc(C)cc3)c2)cc1	-3.2	51.4*	-20.9	5.9	16.9*	16.4
COC1CC2C=C(C)C=CC=CC(=O)NC(c3ccccc3)CC=CCCC(O)CC(=O)C2=C1O (stereo not drawn)	18.0	55.7*	-17.6	12.4	10.0	23.4
Clc1ccc(CNC2CN3CCC2CC3)cc1 (stereo not drawn)	20.3	-10.8	0.2	-7.6	0.4	-10.1
